In PubChem BioAssay:
Active and inactive are the calls of the source.

Assays:
[1] = E. coli DRC41 culture turbidity changes, primary screen, E. coli filamentation inducer project, strain DRC41, OD650, 48 h (AID 1152);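 further: E. coli MC1000 strain DRC41 lacking acrAB efflux pump and sulA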; conditions: E. coli DRC41 (acrAB sulA), higher = more signal, called active from +8 up or from −8 down
[2] = small-molecule binders of probe aLefty1, primary screen, biochemical, small-molecule microarray, 635/667 nm fluorescence (AID 1153); conditions: higher = more signal;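 further: score merges spot fluorescence with signal-to-noise ratio from the scanned slide images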
[3] = PSAC antagonists in infected red cells, primary screen, cell-based, P. falciparum Indochina, OD700, 1 h (AID 1154); conditions: P. falciparum Indochina infected RBC osmotic lysis, higher = more signal, called active from +8 up or from −8 down
[4] = PSAC antagonists in infected red cells, primary screen, cell-based, P. falciparum Indochina, OD700, 2 h (AID 1155);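 further: lysis reports solute entry through the parasite surface anion channel PSAC; channel blockers reduce lysis of infected cells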; conditions: P. falciparum Indochina infected erythrocytes, osmotic lysis OD700; higher = more signal, called active from +8 up or from −8 down
[5] = osmotic lysis modulators in infected erythrocytes, primary screen, PSAC antagonist project, cell-based, P. falciparum Indochina, OD700, 3 h (AID 1156); conditions: higher = more signal, called active from +8 up or from −8 down
[6] = PSAC antagonists in infected red cells, primary screen, cell-based, P. falciparum Indochina, OD700, 18 h (AID 1157); conditions: P. falciparum Indochina infected erythrocytes, osmotic lysis OD700, 18 h; higher = more signal, called active from +8 up or from −8 down
[7] = modulators of S6 phosphorylation in cells, primary screen, cell-based, A549, cytoblot, luminescence, serum-stimulated (AID 1158); conditions: A549 phospho-S6 cytoblot, 5 h, higher = more signal;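 further: serum-stimulated A549 lung adenocarcinoma cells; signal is phosphorylated S6 detected by cytoblot immunostaining with HRP secondary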
[8] = target: NADPH oxidase 2 (Homo sapiens) (UniProt P04839); assay: NOX2-dependent H2O2 signal modulators, primary screen, NOX inhibitor project, cell-based, HEK293-NOX2, PMA-stimulated, Amplex Red fluorescence (AID 1159); conditions: 45 min, higher = more signal, called active from +8 up or from −8 down; further: test concentration not given here
Chain of NADPH oxidase 2 (Homo sapiens) (P04839 whole entry, looked up): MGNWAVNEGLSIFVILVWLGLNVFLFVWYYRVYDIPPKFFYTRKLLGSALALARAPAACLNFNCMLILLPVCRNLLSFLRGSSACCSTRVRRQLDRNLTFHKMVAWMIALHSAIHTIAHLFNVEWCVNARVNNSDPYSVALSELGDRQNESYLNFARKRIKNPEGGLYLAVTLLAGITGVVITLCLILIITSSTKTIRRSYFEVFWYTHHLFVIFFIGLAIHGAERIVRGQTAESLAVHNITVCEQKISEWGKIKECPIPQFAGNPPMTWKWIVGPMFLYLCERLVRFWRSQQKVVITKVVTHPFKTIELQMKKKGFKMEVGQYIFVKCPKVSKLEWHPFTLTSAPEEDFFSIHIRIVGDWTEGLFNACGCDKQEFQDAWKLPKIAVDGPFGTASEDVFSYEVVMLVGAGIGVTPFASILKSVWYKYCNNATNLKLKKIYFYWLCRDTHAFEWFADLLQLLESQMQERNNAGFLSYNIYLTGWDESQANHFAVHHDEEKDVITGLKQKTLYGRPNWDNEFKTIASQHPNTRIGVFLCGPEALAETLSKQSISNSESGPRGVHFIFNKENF

[9] = target: NADPH oxidase 4 (Homo sapiens) (UniProt Q9NPH5); assay: NOX4-dependent H2O2 signal modulators, primary screen, NOX inhibitor project, cell-based, HEK293-NOX4, tetracycline-induced, Amplex Red fluorescence (AID 1160); conditions: 45 min, higher = more signal, called active from +8 up or from −8 down
Chain of NADPH oxidase 4 (Homo sapiens) (Q9NPH5 whole entry, looked up): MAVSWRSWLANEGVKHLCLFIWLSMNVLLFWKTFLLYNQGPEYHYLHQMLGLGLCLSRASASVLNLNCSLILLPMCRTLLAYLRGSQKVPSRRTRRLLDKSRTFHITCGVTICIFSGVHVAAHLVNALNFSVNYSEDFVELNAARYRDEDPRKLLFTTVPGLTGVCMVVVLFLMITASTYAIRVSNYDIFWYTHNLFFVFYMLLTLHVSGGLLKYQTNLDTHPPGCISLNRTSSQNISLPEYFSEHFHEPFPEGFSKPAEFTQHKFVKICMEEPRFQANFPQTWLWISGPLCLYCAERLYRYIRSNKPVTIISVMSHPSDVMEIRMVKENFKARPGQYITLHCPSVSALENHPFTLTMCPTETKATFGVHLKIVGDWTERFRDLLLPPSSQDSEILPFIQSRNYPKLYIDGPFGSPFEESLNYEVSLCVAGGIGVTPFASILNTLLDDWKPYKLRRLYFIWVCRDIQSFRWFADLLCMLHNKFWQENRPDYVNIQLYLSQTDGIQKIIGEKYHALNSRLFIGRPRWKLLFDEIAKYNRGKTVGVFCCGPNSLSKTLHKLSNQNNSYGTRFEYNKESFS

[10] = target: NADPH oxidase 5 (Homo sapiens) (UniProt Q96PH1); assay: NOX5-dependent H2O2 signal modulators, primary screen, NOX inhibitor project, cell-based, HEK293-NOX5, Amplex Red fluorescence (AID 1161); conditions: HEK293-NOX5, ionomycin, 45 min, higher = more signal
Chain of NADPH oxidase 5 (Homo sapiens) (Q96PH1 whole entry, looked up): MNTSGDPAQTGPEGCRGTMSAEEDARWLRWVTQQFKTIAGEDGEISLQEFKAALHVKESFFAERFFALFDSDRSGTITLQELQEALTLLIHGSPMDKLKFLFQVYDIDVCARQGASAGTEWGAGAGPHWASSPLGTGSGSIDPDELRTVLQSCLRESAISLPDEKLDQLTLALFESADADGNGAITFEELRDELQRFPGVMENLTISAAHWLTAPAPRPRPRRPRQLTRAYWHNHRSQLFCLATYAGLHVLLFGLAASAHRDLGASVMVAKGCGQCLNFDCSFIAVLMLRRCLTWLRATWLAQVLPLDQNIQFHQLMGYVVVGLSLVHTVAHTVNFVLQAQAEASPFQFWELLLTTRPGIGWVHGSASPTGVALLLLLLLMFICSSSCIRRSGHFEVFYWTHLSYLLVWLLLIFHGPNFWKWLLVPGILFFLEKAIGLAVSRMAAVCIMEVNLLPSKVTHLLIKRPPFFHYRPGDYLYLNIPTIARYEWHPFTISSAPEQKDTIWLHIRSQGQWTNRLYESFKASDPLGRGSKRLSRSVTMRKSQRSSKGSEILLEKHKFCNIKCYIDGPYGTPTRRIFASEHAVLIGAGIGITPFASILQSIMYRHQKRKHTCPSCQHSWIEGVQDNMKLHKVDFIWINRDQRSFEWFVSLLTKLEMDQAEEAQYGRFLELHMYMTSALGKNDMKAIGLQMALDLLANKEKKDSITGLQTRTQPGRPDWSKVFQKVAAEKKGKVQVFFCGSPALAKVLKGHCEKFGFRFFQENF

SMILES	z-score [1]	composite z-score [2]	z-score [3]	z-score [4]	z-score [5]	z-score [6]	z-score [7]	z-score [8]	z-score [9]	z-score [10]
COC(=O)C1=C(C)N(Cc2ccccc2)c2c(C(=O)OC)c(C(=O)OC)c(C(=O)OC)c(=O)n2[C@@H]1c1ccccc1	0.199 (inactive)	-0.0186	0.294 (inactive)	-1.61 (inactive)	0.012 (inactive)	-1.45 (inactive)	0.715	1.74 (inactive)	0.873 (inactive)	-0.0758
COCCCNC(=O)[C@@]1(c2ccc([N+](=O)[O-])cc2)CC(=O)N(C2CCCCC2)[C@@H]1c1ccc(CO)cc1	0.857 (inactive)	-0.602	1.93 (inactive)	0.349 (inactive)	1.76 (inactive)	0.499 (inactive)	-0.203	0.929 (inactive)	0.721 (inactive)	0.537
COc1ccc([Si](C)(C)[C@@H]2[C@@H](CCO)O[C@]3(C(=O)N(Cc4ccc(NC(=O)[C@H](C)O)cc4)c4ccccc43)[C@H]2C)cc1	1.12 (inactive)	0.0378	31.4 (active)	27.1 (active)	1.58 (inactive)	2.46 (inactive)	0.597	0.535 (inactive)	1.26 (inactive)	0.648
CCCC[C@H]1OB(O)C[C@H]2C1=C(COC)C[C@H]1C(=O)N(Cc3ccccc3)C(=O)[C@H]12	2.78 (inactive)	-0.0969	1.14 (inactive)	-1.1 (inactive)	0.223 (inactive)	-2 (inactive)	0.932	0.034 (inactive)	0.811 (inactive)	1.37
C=CCOC(=O)[C@@H]1[C@H]2C(=O)O[C@H](c3ccccc3)[C@H](c3ccccc3)N2[C@H](c2ccc(OCCOC(=O)[C@H]3C[C@H]4C(=O)N[C@@H](CCCCNC(C)=O)C(=O)N4[C@H]3c3ccc(O)cc3)cc2)[C@@]12C(=O)Nc1ccc(I)cc12	-0.725 (inactive)	0.325	2.99 (inactive)	1.92 (inactive)	0.855 (inactive)	1.23 (inactive)	1.3	2.16 (inactive)	1.27 (inactive)	1.64
COc1ccc(-c2cc3c(c(-c4ccccc4)n2)[Si](C(C)C)(C(C)C)O[C@H]3c2ccccc2)cn1	-1.27 (inactive)	-0.147	1.71 (inactive)	0.489 (inactive)	-0.479 (inactive)	-0.183 (inactive)	-0.442	0.601 (inactive)	0.451 (inactive)	0.929
COc1ccc([Si](C)(C)[C@@H]2[C@@H](CCO)O[C@]3(C(=O)N(Cc4ccccc4)c4ccccc43)[C@H]2C)cc1	1.25 (inactive)	-0.0143	1.13 (inactive)	0.81 (inactive)	0.117 (inactive)	0.353 (inactive)	0.779	1.57 (inactive)	-0.523 (inactive)	1.84
CO[C@H]1COC(=O)[C@@H](C)NC(=O)CC=C[C@@H](C)[C@H](OC)COC(=O)CC=C[C@@H]1C	0.394 (inactive)	0.0455	1.08 (inactive)	-0.211 (inactive)	0.237 (inactive)	-1.58 (inactive)	0.722	0.714 (inactive)	0.981 (inactive)	0.539
O=C1C2C=CC(C(O)C(c3ccccc3)c3ccccc3)N(Nc3ccc([N+](=O)[O-])cc3)C2C(=O)N1c1ccccc1 (stereo not given)	-0.344 (inactive)	0.442	5.98 (inactive)	1.73 (inactive)	-0.186 (inactive)	1.29 (inactive)	-0.606	0.128 (inactive)	-1.06 (inactive)	-0.097
O=C1OCCC/C=C\[C@H]2OC34C=CCN(CCN5CCOCC5)C(=O)[C@H]3N(CCCCCO)C(=O)[C@@H]4C12 (stereo not given in full)	-0.938 (inactive)	-0.0984	1.07 (inactive)	-0.314 (inactive)	-0.566 (inactive)	-0.525 (inactive)	-0.768	0.796 (inactive)	-0.109 (inactive)	1.01
Cc1ccc(S(=O)(=O)N[C@H]2COC(=O)CC=C[C@H](C)COC(=O)N[C@@H](C)C(=O)CC=C[C@@H]2C)cc1	0.0157 (inactive)	-0.191	1.3 (inactive)	0.678 (inactive)	1.1 (inactive)	0.451 (inactive)	1.87	0.142 (inactive)	-1.45 (inactive)	-0.213
O=C1c2ccccc2[C@](Cc2ccccc2I)(C(=O)NCc2ccccc2)[C@H](c2ccc(CO)cc2)N1Cc1ccccc1C(F)(F)F	1.73 (inactive)	-0.103	1.62 (inactive)	-0.664 (inactive)	-0.345 (inactive)	-1.24 (inactive)	0.524	0.617 (inactive)	-0.738 (inactive)	2.32
COCCOC(=O)N1C(=O)[C@@]2(c3ccccc31)[C@H](C(=O)N1CCc3cc(OC)c(OC)cc3C1)[C@H]1C(=O)O[C@H](c3ccccc3)[C@H](c3ccccc3)N1[C@@H]2c1ccccc1OCCO	2.1 (inactive)	0.391	8.34 (active)	1.35 (inactive)	1.38 (inactive)	0.123 (inactive)	2.25	2.12 (inactive)	1.46 (inactive)	0.00739
